Source: PubChem BioAssay
FLuc inh = Firefly luciferase inhibition profiling of diverse chemical library using quantitative high-throughput screening; Luciferin 4-monooxygenase (Photinus pyralis), P08659; purified P. pyralis luciferase, luminescence, biochemical; Potency, µM (top dose mostly 115 µM), usual class: inhibitors; 76,000 tested, 2.5% active; AID 1347043, 2019; also: nearly all actives have a fitted effect of over 65% in size
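Luminescence read by CCD imager after adding enzyme (10nM final) to wells holding compound, titrated in qHTS. Substrates 10uM each D-luciferin and ATP; buffer 50mM Tris acetate pH 7.5, 10mM Mg acetate, Tween-20, BSA.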
HEK293 viab = GF-AFC viability counterscreen for inhibitors of alpha-synuclein gene (SNCA) expression; 150,000 tested, 0.12% active; HEK-293-SNCA-luc viability, GF-AFC fluorescence, 24 h; Potency, µM (highest dose often 57.1 µM), actives largely listed as cytotoxic; also: nearly all actives have a fitted effect of over 30% in size
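HEK-293-SNCA-luc cells (1500/well) plated 24 h, then exposed 24 h to a dilution series; GF-AFC added 30 min at 37C, fluorescence 405/540 nm; normalised to medium-only and DMSO wells, Hill fit.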
HEK cytotox = Cytotoxic Profiling in HEK 293 Cell Line of Diverse Libraries Using Quantitative High-Throughput Screening; Potency, µM (series often up to 115 µM), hits mostly inhibitors; 94,000 tested, 6.6% active; AID 1345083, 2018; HEK 293 viability, ATP luminescence (CellTiter-Glo), 48-72 h; also: nearly all actives have a fitted effect of over 60% in size
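HEK 293 seeded at 250 cells/well receive compound via pintool. After 48 or 72 hr at 37 degree Celsius, 5% CO2 and 95% humidity, CellTiter-Glo is dispensed and luminescence read following 10 min at room temperature.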
3T3 cytotox = Cytotoxic Profiling in NIH 3T3 Cell Line of Diverse Libraries Using Quantitative High-Throughput Screening; NIH 3T3 viability, CellTiter-Glo ATP luminescence, 48-72 h; Potency, µM (series often up to 96.7 µM), hits mostly inhibitors; 94,000 tested, 4.3% active; AID 1345082, 2018; also: nearly all actives have a fitted effect of over 55% in size
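ATP-dependent luminescence (CellTiter-Glo) served as the viability signal for NIH 3T3 cells treated with compound for 48 or 72 hr at 37 °C.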
SNCA expr inh = Primary qHTS assay for inhibitors of alpha-synuclein gene (SNCA) expression; HEK-293 SNCA-luciferase knock-in, luminescence, 24 h; 140,000 tested, 0.17% active; Potency, µM (top dose mostly 57.2 µM), usual class: inhibitors; AID 1671194, 2021; also: nearly all actives have a fitted effect of over 45% in size
hNpr1 antagonist = Natriuretic polypeptide receptor (hNpr1) antagonism - Primary qHTS; 76,000 tested, 1.6% active; Potency, µM (highest dose often 46.3 µM), usual class: inhibitors; Atrial natriuretic peptide receptor 1 (Homo sapiens), P16066; HEK293 hNpr1 GloSensor cGMP, ANP-stimulated luminescence; calls by dose curve; also: nearly all actives have a fitted effect of over 60% in size
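HEK293 cells stably expressing human Npr1 and cGMP GloSensor pGS-40F, loaded 2 h with 2% GloSensor reagent, given compound 30 min at room temperature. Luminescence read before and 20 min after 0.1 nM hNppA.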
NPR1 antag cnf = Natriuretic polypeptide receptor (hNpr1) antagonism - Confirmation; HEK293 hNpr1 cGMP GloSensor luminescence, ANP-stimulated; Potency, µM (top dose mostly 57.6 µM), actives largely listed as inhibitors; 1,400 tested, 76% active; shares compounds with hNpr1 antagonist; calls by dose curve; also: nearly all actives have a fitted effect of over 70% in size
Npr2 selectivity = Natriuretic polypeptide receptor (hNpr2) antagonism - Subtype selectivity assay | shares compounds with hNpr1 antagonist | HEK293 hNpr2 GloSensor cGMP luminescence, CNP-stimulated | Potency, µM (highest dose often 57.6 µM), usual class: inhibitors | 1,400 tested, 67% active; calls by dose curve; also: nearly all actives have a fitted effect of over 70% in size
Target sequence (P20594 whole entry, looked up): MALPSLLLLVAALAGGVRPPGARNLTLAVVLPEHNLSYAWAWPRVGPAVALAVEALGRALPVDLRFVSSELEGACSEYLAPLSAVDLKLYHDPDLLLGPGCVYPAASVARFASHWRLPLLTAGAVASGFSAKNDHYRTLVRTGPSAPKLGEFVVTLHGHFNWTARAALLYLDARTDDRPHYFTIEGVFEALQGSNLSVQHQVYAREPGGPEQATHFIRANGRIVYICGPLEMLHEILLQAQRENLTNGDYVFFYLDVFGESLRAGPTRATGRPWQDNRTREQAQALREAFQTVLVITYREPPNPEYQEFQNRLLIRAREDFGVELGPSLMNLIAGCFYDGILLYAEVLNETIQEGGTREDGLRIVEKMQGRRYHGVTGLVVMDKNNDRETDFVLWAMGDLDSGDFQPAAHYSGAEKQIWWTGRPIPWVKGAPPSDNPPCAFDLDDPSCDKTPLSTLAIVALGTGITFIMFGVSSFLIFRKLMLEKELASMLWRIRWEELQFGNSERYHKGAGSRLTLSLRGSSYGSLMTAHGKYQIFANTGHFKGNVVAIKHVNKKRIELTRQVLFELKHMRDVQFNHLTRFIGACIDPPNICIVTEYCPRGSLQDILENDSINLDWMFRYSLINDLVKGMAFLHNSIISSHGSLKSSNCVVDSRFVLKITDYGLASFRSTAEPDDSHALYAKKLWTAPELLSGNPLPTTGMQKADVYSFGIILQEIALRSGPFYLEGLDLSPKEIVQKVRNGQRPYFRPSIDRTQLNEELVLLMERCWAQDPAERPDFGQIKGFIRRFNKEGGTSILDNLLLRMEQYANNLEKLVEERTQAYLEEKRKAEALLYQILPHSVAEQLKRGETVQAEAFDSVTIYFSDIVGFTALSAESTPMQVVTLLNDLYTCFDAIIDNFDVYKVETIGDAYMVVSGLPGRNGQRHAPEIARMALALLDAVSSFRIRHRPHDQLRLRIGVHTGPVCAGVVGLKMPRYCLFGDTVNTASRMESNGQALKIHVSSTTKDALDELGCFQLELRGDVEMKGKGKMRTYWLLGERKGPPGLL
FLuc counter = Natriuretic polypeptide receptor (hNpr1) antagonism - Confirmation firefly luciferase (FLuc) inhibition counterscreen | shares compounds with hNpr1 antagonist | purified FLuc enzyme, luminescence, Km substrate | Potency, µM (top dose mostly 57.6 µM), most hits filed as inhibitors | 1,400 tested, 0.7% active | AID 1347047, 2019
GloSensor cGMP = Natriuretic polypeptide receptor (hNpr1) antagonism - Counterscreen GloSensor control cell line; AID 1347051, 2019; 1,400 tested, 69% active; HEK293 GloSensor cGMP, SNP-stimulated, luminescence; Potency, µM (titrated, usually from 57.6 µM), usual class: inhibitors; shares compounds with hNpr1 antagonist; calls by dose curve; also: nearly all actives have a fitted effect of over 70% in size
Each line names hits and unclear results; the compound was inactive in the other large screens (follow-up assays come after a bar, where shown). An excerpt weighted towards active compounds, which were near 7.4% of everything screened. Unless noted, calls follow the shape of the dose curve; as a rule, active = well fitted curve in the direction sought with a large enough effect; inconclusive = small, poorly fitted or top-dose-only effect, or another doubt; inactive = no such curve, though single readings can be large; an effect the other way counts as inactive or inconclusive.

COc1ccc(-c2noc(CC3CCN(C(=O)c4cc(Cl)ccc4F)CC3)n2)cc1	HEK cytotox 39.8µM, 3T3 cytotox inconclusive, hNpr1 antagonist 7.08µM | NPR1 antag cnf 9.68µM | Npr2 selectivity 10.9µM | FLuc counter inactive | GloSensor cGMP 9.68µM
COc1ccc(-c2noc(CC3CCN(C(=O)c4cc(F)ccc4F)CC3)n2)cc1	HEK cytotox inconclusive, 3T3 cytotox inconclusive, SNCA expr inh inconclusive, hNpr1 antagonist 7.08µM | NPR1 antag cnf 6.85µM | Npr2 selectivity 6.85µM | FLuc counter inactive | GloSensor cGMP 4.32µM
Cc1nnc(N2CCC(CO)(CN3CCCC3)CC2)c2ccccc12	none
COc1ccc(-c2[nH]nc3ncc(C(=O)N4CCN(Cc5ccccc5)CC4)nc23)c(C)c1	HEK293 viab inconclusive, HEK cytotox inconclusive, 3T3 cytotox inconclusive
COc1ccc(-c2ccc3ncn(-c4ccc(F)cc4F)c(=O)c3n2)cc1OC	HEK cytotox inconclusive, 3T3 cytotox inconclusive
CC(=O)c1c(C)cc(O)cc1O[C@@H]1O[C@H](CO)[C@@H](O)[C@H](O)[C@H]1O	none (no result: FLuc inh, HEK cytotox, 3T3 cytotox, SNCA expr inh, hNpr1 antagonist)
COc1cc(F)cc(-c2cnc3[nH]cc(CC(=O)N4CCOCC4)c3c2)c1	HEK293 viab inconclusive, HEK cytotox inconclusive, 3T3 cytotox inconclusive, hNpr1 antagonist 6.3µM | NPR1 antag cnf 3.1µM | Npr2 selectivity 18µM | FLuc counter inconclusive | GloSensor cGMP 7.9µM
CC(C)c1nc(-c2ccc(OC3CCN(C(=O)c4n[nH]c5ccccc45)C3)cc2)no1 (stereo not given)	HEK cytotox 28.2µM, 3T3 cytotox inconclusive, hNpr1 antagonist 15.8µM | NPR1 antag cnf 24.3µM | Npr2 selectivity 24.3µM | FLuc counter inactive | GloSensor cGMP 19.3µM
CC(C)CN1CCN(C2CCOC3(CCN(S(=O)(=O)Cc4ccccc4)CC3)C2)CC1 (stereo not given)	none (no result: FLuc inh, hNpr1 antagonist)
O=C(NC1CCN(c2cc(-c3ccc(Cl)cc3)[nH]n2)C1)c1cccnc1 (stereo not given)	HEK cytotox inconclusive, 3T3 cytotox inconclusive
COc1cc(N2CCC(CO)(Cc3ccccc3C(F)(F)F)CC2)ncn1	HEK cytotox inconclusive, 3T3 cytotox inconclusive, SNCA expr inh inconclusive, hNpr1 antagonist 11.2µM | NPR1 antag cnf 19.3µM | Npr2 selectivity 19.3µM | FLuc counter inactive | GloSensor cGMP 15.3µM
O=C1CN([S+](=O)([O-])c2ccc(F)cc2)CC(O)CN1CCOc1ccccc1 (stereo not given)	HEK cytotox inconclusive (no result: FLuc inh, HEK293 viab, SNCA expr inh, hNpr1 antagonist)
COc1ccc(-c2cnc3[nH]cc(CC(=O)Nc4cccnc4)c3c2)cc1	HEK cytotox 71µM, 3T3 cytotox inconclusive, hNpr1 antagonist inconclusive | NPR1 antag cnf inconclusive | Npr2 selectivity inactive | FLuc counter inconclusive | GloSensor cGMP inactive
CN(C)c1ccc(-n2c(=O)c(C(=O)NCC(F)F)nc3cccnc32)cc1	none (no result: FLuc inh, hNpr1 antagonist)
Cn1ccc2c(C(=O)NCc3cccnc3)nc(-c3cccc4cc[nH]c34)cc21	HEK293 viab inconclusive, HEK cytotox inconclusive, 3T3 cytotox inconclusive, hNpr1 antagonist inconclusive | NPR1 antag cnf inconclusive | Npr2 selectivity inconclusive | FLuc counter inactive | GloSensor cGMP inactive
Cn1cc(-c2cnc3[nH]cc(CC(=O)Nc4ccc(C(F)(F)F)cc4)c3c2)cn1	HEK cytotox inconclusive, 3T3 cytotox inconclusive, hNpr1 antagonist inconclusive | NPR1 antag cnf inconclusive | Npr2 selectivity inconclusive | FLuc counter inactive | GloSensor cGMP inconclusive
COCCN1CCNc2cc(NCc3ccccc3)ncc2C1	HEK cytotox inconclusive, 3T3 cytotox inconclusive
O=C(NCc1ccccc1F)c1ccc2nnc(C3CCOCC3)n2c1	none (no result: FLuc inh, HEK293 viab, SNCA expr inh, hNpr1 antagonist)
O=c1cc(N2CCOCC2)oc2c(-c3ccccc3O)nccc12	3T3 cytotox inconclusive
CC(=O)N1CCC(Cc2ccc(CN(C(=O)c3cccs3)C3CC3)cc2)CC1	HEK cytotox inconclusive, 3T3 cytotox inconclusive (no result: FLuc inh, hNpr1 antagonist)
O=C(c1ccc2n[nH]nc2c1)N1CCC2(CC1)Nc1ccccc1NC2=O	none
FC(F)(F)c1ccnc(N2CCOCC3(CN(Cc4ccccc4)C3)C2)n1	HEK cytotox inconclusive
CC(C)C(=O)N1CCCC1c1nc(CCOCC2CC2)no1 (stereo not given)	none (no result: FLuc inh, hNpr1 antagonist)
O=C(Cc1c[nH]c2ncc(-c3ccccc3Oc3ccccc3)cc12)N1CCOCC1	HEK cytotox 50µM, 3T3 cytotox inconclusive, SNCA expr inh inconclusive, hNpr1 antagonist 14µM | NPR1 antag cnf 13µM | Npr2 selectivity 22µM | FLuc counter inactive | GloSensor cGMP 13µM
O=C(N[C@H]1CO[C@H]2[C@@H]1OC[C@@H]2n1nnnc1Oc1ccc2c(c1)OCO2)c1ccc(C(F)(F)F)cc1	HEK cytotox inconclusive, 3T3 cytotox inconclusive, hNpr1 antagonist 7.94µM | NPR1 antag cnf 6.85µM | Npr2 selectivity 8.62µM | FLuc counter inactive | GloSensor cGMP 5.44µM
COC(=O)[C@@H]1Cc2ncn(Cc3ccc(Cl)cc3)c2CN1C(=O)c1cccs1	3T3 cytotox inconclusive | NPR1 antag cnf inactive | Npr2 selectivity inactive | FLuc counter inactive | GloSensor cGMP inactive
O=C([C@H]1CCCN1C(=O)C1CC1)N1CCC(N2CCOC2=O)CC1	none (no result: FLuc inh, hNpr1 antagonist)
